Drawing on PubChem BioAssay AID1246 (Columbia University Molecular Screening Center, 2008), this text covers inhibition for 63 molecules.

SMILES strings stand for the structures. Among all 120,000 compounds or so, about 840 (0.7%) were called active. This excerpt belongs to a sample that is enriched for actives. Values without a mark were called inactive.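 How the source made its calls: active means inhibition above the batch mean plus 3 SD, and confirmed as a hit on visual image review (cut at about 43% in these data); inconclusive means passes the inhibition cutoff but fails visual image review; inactive means the rest.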

A short description of the test: E-selectin induction blockers in HUVEC – imaging, immunofluorescence, high content, primary screen (AID 1246).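 Further: 0% = TNF-stimulated DMSO wells and 100% = unstimulated control wells.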 The conditions noted are these: HUVEC TNFa-induced E-selectin immunofluorescence, at 2 µM, hits give high values.
As usually defined, the inhibition is the drop in the measured response relative to a control, in per cent. Consider `O=C1c2ccccc2NC(c2ccccn2)N1NS(=O)(=O)c1ccccc1` (stereo not drawn), for which the inhibition was 12.1%.
The figure for `CC1CCCC(C)N1/N=C/c1ccccc1OC(F)F` (stereo not drawn) is 0.15%; for `O=C(O)CCn1c(SCc2cc(=O)n3ccccc3n2)nc2ccsc2c1=O` it is 7.79%; for `CCOC(=O)N1CCC(=NNC(N)=O)CC1` it is -34.9%.
With `CN(C)S(=O)(=O)c1cc(NC(=O)CN2C(=O)NC3(CCCc4ccccc43)C2=O)ccc1Cl` (stereo not drawn) the figure was 67.1% (active); with `COc1ccc(F)c(-c2nc(CN3CCC(c4ccccc4)CC3)c(C)o2)c1`, -28.7%; with `COc1ccc(NC(=S)Nc2ccccc2Cl)cn1`, -66.9%.
Take `CC12CCC(C(=O)N(NC(=O)c3ccccc3O)C1=O)C2(C)C` (stereo not drawn): the inhibition was -1.25%.
On to `Cn1nc(-c2ccccc2)c(CO)c1Sc1ccccc1`, for which the inhibition is -21.3%.
The figure for `COc1ccccc1CCNC(=O)CSc1nnc2ccc(-c3cccnc3)nn12` is 23.9%; for `C/C=N/NC(=O)CCCC(=O)N/N=C/C` it is -10.5%.
With `CC(=O)c1ccc(NC(=O)Nc2ccc([N+](=O)[O-])cc2C)cc1` the figure was 70.8% (active); with `Cc1ccnc(NC(=O)CCCOc2ccccc2)c1`, 4.53%; with `Cc1cccc(C)c1NC(=O)C1CCCN1C(=O)OC(C)(C)C` (stereo not drawn), -33.1%.
Turning to `CC(=O)N1CCN(S(=O)(=O)c2c(F)cc(F)c(Cl)c2F)CC1`, the inhibition was -26.7%.
The figure for `CCn1c(SC)nc(O)c(C(c2ccc(OC)c(O)c2)c2c(O)nc(SC)n(CC)c2=O)c1=O` is -24.8%; for `Cc1c(Br)c([N+](=O)[O-])nn1CC(=O)N1CCN(Cc2ccccc2)CC1` it is 8.51%; for `O=S(=O)(c1ccc2c(c1)OCCO2)N1CCc2ccccc21` it is 27.9%.
The figure for `CCN(CCCNC(=O)CCn1c(=O)[nH]c2ccsc2c1=O)c1ccccc1` is -8.13%; for `COc1ccc(C2N=C(N)N=C(N)N2c2ccccc2)cc1OC` (stereo not drawn) it is 62.9% (active); for `Cc1cc(C)n(-c2nnc(N3CCN(c4ccccc4)CC3)nn2)n1` it is 1.97%.
The figure for `CCOC(=O)c1sc(=NC(=O)/C=C/c2cccs2)n(C)c1C` is -26.1%; for `Cc1ccc(C)c(Cn2cnc3c(oc4ccccc43)c2=O)c1` it is -10.7%.
Turning to `CCOC(=O)COc1ccc([N+](=O)[O-])cc1`, the inhibition is 7.8%.
The figure for `CN(C)C(=O)c1nc2ccc(Cl)cn2c1CN1CCN(c2ncccn2)CC1` is -15.7%; for `CCCOc1ccc(C(=O)NCCc2ccccc2)cc1` it is -42.2%; for `Cc1ccc2c(Cl)c(C(=O)Nc3nn[nH]n3)sc2c1` it is 13%.
The figure for `CCOC(=O)c1nc(C)n(-c2ccc(Cl)cc2Cl)n1` is -32.4%; for `CC(=O)c1ccc2c(ccc3ccccc32)c1` it is 22.7%.
`Cc1ccc(NC(=O)COc2ccc(-n3ccnc3)cc2)cc1Cl`: the inhibition was 73% (active).
The figure for `Cc1ccc(C(=O)NC(=S)Nc2ccc(N3CCOCC3)cc2)cc1` is 2.01%; for `COCCNC(=O)/C(C#N)=C/c1nc(N(C)C)n(-c2ccc(F)cc2)c1Cl` it is 6.3%.
Take `Cn1c(CCC(=O)Nc2ccccc2F)nnc1SCC(=O)Nc1ccccc1Cl`: the inhibition was -44.5%.
The figure for `O=C(O)c1ccc(NC(=O)c2cccs2)cc1` is -5.04%; for `COCc1ccc(C(=O)N2CCc3c([nH]c4ccccc34)C2c2ccccn2)s1` (stereo not drawn) it is 4.79%; for `Cc1occc1C(=O)N1CCCc2ccccc21` it is 19.4%.
Take `Fc1ccccc1Cn1cnc(NC(=S)NCCc2ccccc2)n1`: the inhibition was -14.1%.
With `C=CCN(CC=C)C(=O)COC(=O)c1n[nH]c2ccccc12` the figure was -73.3%; with `COc1ccc(Cn2c(=O)cc(C)[nH]c2=S)cc1`, 5.51%.
With `O=S(=O)(NCCNS(=O)(=O)c1ccccc1)c1ccccc1` the figure was -9.47%; with `CC1CCC2(CC1)NC(=O)N(Cc1nnc(-c3cccs3)o1)C2=O` (stereo not drawn), -9.64%.
The figure for `Cc1ccc(C(=O)N/C(=C\c2cccs2)C(=O)NCCc2ccccn2)cc1C` is -0.32%; for `Cc1cccc(C(=O)NNC(=O)c2cccc([N+](=O)[O-])c2)c1` it is -0.72%; for `COc1ccccc1CCNC(=O)c1cnccn1` it is 70.2% (active).
For `CN1CCC(OC(=O)COc2ccc(Cl)cc2Cl)CC1`, the inhibition is 12.5%.
With `CCC(=O)Nc1cccc(NC(=O)CSc2nnc(-c3ccc(NS(C)(=O)=O)cc3)n2C)c1` the figure was 64.3% (active); with `Cc1cc(OC(=O)c2ccccc2)c([N+](=O)[O-])c(=O)[nH]1`, -11.2%.
The figure for `COc1ccc(OCC(=O)Nc2ccc(N3CCC(C)CC3)cc2)cc1` is -61.5%; for `CCOC(=O)C(C)n1cnc2sc(C)c(C)c2c1=O` (stereo not drawn) it is 23.1%.
The figure for `CCc1nnc(NC(=O)CCCSc2nc3ccccc3[nH]2)s1` is -35.3%; for `CC(C)C(c1nnnn1Cc1ccccc1)N1CCC(C(N)=O)CC1` (stereo not drawn) it is 100% (active); for `COC(=O)c1ccc(NCC(=O)N2CCCCCC2)cc1` it is 7.57%.
On to `COc1ccc(NC(=O)c2c(C)oc3c2CCCC3)cc1`, for which the inhibition was 60.9% (active).
With `O=C(Nc1ccnc(-c2ccncc2)n1)c1cccs1` the figure was -27.2%; with `O=c1cc(O)c(-c2cccc(C(F)(F)F)c2)c(Cl)[nH]1`, 14.3%.
The figure for `COc1ccc(Sc2nc(-c3ccccc3)ncc2OC)cc1` is -16.9%.
With `Cc1cc(C)n2nc(SCC(N)=O)nc2n1` the figure was -29.9%; with `CCN(CC)Cc1cc(C(C)=O)ccc1O`, 47.5% (active); with `Cc1cc(C)nc(SCC(=O)N(C)C)n1`, 0.21%.
For the molecule `O=C(Cc1cccs1)Nc1nnc(SCc2ccc(F)cc2)s1`, the inhibition is -12.5%.
With `COc1ccccc1CNC(=O)C1Cc2ccccc2C(=O)O1` (stereo not drawn) the figure was -3.67%; with `CCCNC(=S)N1CCCC(c2nc3ccccc3[nH]2)C1` (stereo not drawn), -49%.
The figure for `Cc1ccc(OCC(=O)Nc2ccc(S(=O)(=O)Nc3ccccn3)cc2)cc1` is -18.7%.
